Measured values as given in PubChem BioAssay (EPA / NIEHS).
Activity calls are given as the source filed them. The calls were made as follows: active = hit-call score of the fitted dose curve at least 0.9, where 1 is the maximum; inactive = score below 0.9.

Experiments:
Settings in all cases: mRNA level, 48 h; actives raise or lower the signal
[1] = read-out: matrix metalloproteinase-10 (MMP10), MMP10 (gene 4319); experiment: LTEA_HepaRG_MMP10: Life Technologies and Expression Analysis (LTEA) Assay for matrix metalloproteinase-10 (MMP10) using HepaRG (AID 2283517)
How it was run: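 In differentiated HepaRG cultures kept in 0.5% DMSO, test chemicals act for 48 h over an eight-point range with a top dose of 100 uM. Expression is then quantified by TaqMan RT-PCR against ACTB, GAPDH and POLR2A.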

MYC, MYC (gene 4609) = experiment: LTEA_HepaRG_MYC: Life Technologies and Expression Analysis (LTEA) Assay for MYC using HepaRG (AID 2283518)
How it was run: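 Expression changes were scored by TaqMan qRT-PCR with ACTB, GAPDH and POLR2A normalization. Cultures in serum-free induction medium received duplicate 8-point concentration series, highest 100 uM, for 48 h; DMSO (0.5%) served as baseline.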

[2] = read-out: matrix metalloproteinase-3 (MMP3), MMP3 (gene 4314); experiment: LTEA_HepaRG_MMP3: Life Technologies and Expression Analysis (LTEA) Assay for matrix metalloproteinase-3 (MMP3) using HepaRG (AID 2283519)
How it was run: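 Human liver HepaRG cultures received chemicals (top concentration 100 uM, 0.5% DMSO) for 48 h in duplicate. MMP3 mRNA induction or loss was then assessed via TaqMan qRT-PCR with housekeeping-gene normalisation.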

[3] = read-out: Paternally Expressed 10 (PEG10), PEG10 (gene 23089); experiment: LTEA_HepaRG_PEG10: Life Technologies and Expression Analysis (LTEA) Assay for Paternally Expressed 10 (PEG10) using HepaRG (AID 2283520)
How it was run: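 qRT-PCR read-out: PEG10 mRNA normalised to three housekeeping genes, fitted bidirectionally against 0.5% DMSO vehicle. HepaRG cells received test chemicals for 48 h in serum-free induction medium, 8 points, top 100 uM, half-log steps.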

[4] = read-out: Nuclear factor NF-kappa-B p105 subunit (Homo sapiens) (UniProt P19838); experiment: LTEA_HepaRG_NFKB1: Life Technologies and Expression Analysis (LTEA) Assay for Nuclear Factor Kappa B Subunit 1 (NFKB1) using HepaRG (AID 2283521);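 also: differentiated human HepaRG liver cells in serum-free induction medium; TaqMan qRT-PCR transcript normalised to ACTB GAPDH and POLR2A housekeeping genes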
How it was run: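 HepaRG, 48 h exposure; 8-pt half-log series from 100 uM in 0.5% DMSO; duplicates. Readout: NFKB1 mRNA by qRT-PCR (Fluidigm arrays), housekeeping-normalized. Gain/loss fit vs DMSO baseline.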

[5] = read-out: Protein phosphatase 2A (PPP2R4), PTPA (gene 5524); experiment: LTEA_HepaRG_PPP2R4: Life Technologies and Expression Analysis (LTEA) Assay for Protein phosphatase 2A (PPP2R4) using HepaRG (AID 2283522)
How it was run: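 HepaRG, 48 h exposure, 8-pt half-log series from 100 uM, 0.5% DMSO vehicle, duplicates. Readout: PPP2R4 mRNA, Fluidigm qRT-PCR, housekeeping-normalized. Bidirectional curve fit vs DMSO baseline.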

[6] = read-out: solute carrier (SLC22A1), SLC22A1 (gene 6580); experiment: LTEA_HepaRG_SLC22A1: Life Technologies and Expression Analysis (LTEA) Assay for solute carrier (SLC22A1) using HepaRG (AID 2283524)
How it was run: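 Transcript induction or suppression of SLC22A1 in human HepaRG cultures is scored after 48 h chemical treatment, with DMSO (0.5%) as baseline for bidirectional fitting. Concentrations span eight half-log points topping at 100 uM.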

[7] = read-out: Pyruvate Dehydrogenase Kinase 4 (PDK4), PDK4 (gene 5166); experiment: LTEA_HepaRG_PDK4: Life Technologies and Expression Analysis (LTEA) Assay for Pyruvate Dehydrogenase Kinase 4 (PDK4) using HepaRG (AID 2283525)
How it was run: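 Eight-point, half-log concentration series (max 100 uM, 0.5% DMSO) applied to differentiated HepaRG cells for 48 h in duplicate. Endpoint: PDK4 mRNA induction or repression by qRT-PCR against DMSO baseline.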

[8] = read-out: NAD(P)H dehydrogenase [quinone] 1 (NQO1), NQO1 (gene 1728); experiment: LTEA_HepaRG_NQO1: Life Technologies and Expression Analysis (LTEA) Assay for NAD(P)H dehydrogenase [quinone] 1 (NQO1) using HepaRG (AID 2283526)
How it was run: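 qRT-PCR read-out (Fluidigm TaqMan), normalized to three housekeeping genes, after 48 h chemical exposure of HepaRG cells. Concentrations: eight points, top 100 uM, half-log steps, 0.5% DMSO vehicle. Gain or loss of signal fitted relative to DMSO.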

[9] = read-out: Nuclear factor erythroid 2-related factor 2 (Homo sapiens) (UniProt Q16236); experiment: LTEA_HepaRG_NFE2L2: Life Technologies and Expression Analysis (LTEA) Assay for Nuclear factor erythroid 2-related factor 2 (NFE2L2) Transcription Factor using HepaRG (AID 2283527);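 also: TaqMan qRT-PCR transcript level normalised to ACTB GAPDH and POLR2A housekeeping genes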
How it was run: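 Human liver HepaRG line treated in duplicate for 48 h with an eight-point series topping at 100 uM. Gene expression of NFE2L2 by qRT-PCR, bidirectionally fitted against the vehicle control.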

[10] = read-out: succinate dehydrogenase complex iron sulfur subunit B (SDHB), SDHB (gene 6390); experiment: LTEA_HepaRG_SDHB: Life Technologies and Expression Analysis (LTEA) Assay for succinate dehydrogenase complex iron sulfur subunit B (SDHB) using HepaRG (AID 2283528)
How it was run: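 Readout is SDHB transcript level by qRT-PCR, normalised to three housekeeping genes and fitted bidirectionally against 0.5% DMSO vehicle. Human HepaRG cells were treated for 48 h at up to 100 uM.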

[11] = read-out: Signal transducer and activator of transcription 3 (Homo sapiens) (UniProt P40763); experiment: LTEA_HepaRG_STAT3: Life Technologies and Expression Analysis (LTEA) Assay for Signal transducer and activator of transcription (STAT3) using HepaRG (AID 2283529)
How it was run: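 In this transcriptional endpoint, HepaRG cultures receive test chemicals at up to 100 uM for 48 h, tested in duplicate. STAT3 mRNA is normalized to ACTB, GAPDH and POLR2A.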

[12] = read-out: solute carrier (SLCO1B1), SLCO1B1 (gene 10599); experiment: LTEA_HepaRG_SLCO1B1: Life Technologies and Expression Analysis (LTEA) Assay for solute carrier (SLCO1B1) using HepaRG (AID 2283530)
How it was run: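 Human HepaRG cultures treated for 48 h with an eight-concentration half-log series topping at 100 uM; SLCO1B1 measured by qRT-PCR and fitted bidirectionally relative to DMSO.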

[13] = read-out: sulfotransferase 2A1 (SULT2A1), SULT2A1 (gene 6822); experiment: LTEA_HepaRG_SULT2A1: Life Technologies and Expression Analysis (LTEA) Assay for sulfotransferase 2A1 (SULT2A1) using HepaRG (AID 2283531)
How it was run: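 Gene-expression endpoint in a human liver cell line: SULT2A1 mRNA change after 48 h chemical treatment, curves fitted in both directions relative to 0.5% DMSO vehicle. Concentrations spanned eight half-log steps from 100 uM.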

[14] = read-out: Transforming Growth Factor (TGFA), TGFA (gene 7039); experiment: LTEA_HepaRG_TGFA: Life Technologies and Expression Analysis (LTEA) Assay for Transforming Growth Factor (TGFA) using HepaRG (AID 2283532)
How it was run: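 Gene expression of TGFA was quantified by qRT-PCR after human HepaRG cells were treated for 48 h with test chemicals (eight concentrations, highest 100 uM, 0.5% DMSO). Activity in either direction was fitted relative to DMSO.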

[15] = read-out: Transforming Growth Factor (TGFB1), TGFB1 (gene 7040); experiment: LTEA_HepaRG_TGFB1: Life Technologies and Expression Analysis (LTEA) Assay for Transforming Growth Factor (TGFB1) Transporter using HepaRG (AID 2283533)
How it was run: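 Eight-point concentration-response (max 100 uM, half-log) in HepaRG under serum-free induction conditions, 48 h. TGFB1 mRNA by qRT-PCR, housekeeping-normalized.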

TIMP1, TIMP1 (gene 7076) = experiment: LTEA_HepaRG_TIMP1: Life Technologies and Expression Analysis (LTEA) Assay for TIMP1 using HepaRG (AID 2283534);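 also: TaqMan qRT-PCR signal normalized to ACTB GAPDH and POLR2A housekeeping genes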
How it was run: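 TIMP1 induction or repression in HepaRG cells after 48 h chemical exposure (eight concentrations, highest 100 uM), assessed by normalized qRT-PCR with bidirectional fitting to DMSO controls.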

[16] = read-out: Tumor necrosis factor receptor 1 (TNFRSF1A), TNFRSF1A (gene 7132); experiment: LTEA_HepaRG_TNFRSF1A: Life Technologies and Expression Analysis (LTEA) Assay for Tumor necrosis factor receptor 1 (TNFRSF1A) using HepaRG (AID 2283535)
How it was run: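 Assay uses 48 h chemical treatment of differentiated HepaRG monolayers, tested in duplicate at eight concentrations from 100 uM downward in 0.5% DMSO. mRNA is normalized to ACTB, GAPDH and POLR2A, with induction or suppression fitted relative to vehicle.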

[17] = read-out: Thyroid Hormone Responsive (THRSP), THRSP (gene 7069); experiment: LTEA_HepaRG_THRSP: Life Technologies and Expression Analysis (LTEA) Assay for Thyroid Hormone Responsive (THRSP) using HepaRG (AID 2283536)
How it was run: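 Cell model: human HepaRG, approx. 100,000 cells/well, 0.5% DMSO vehicle. Exposure lasts 48 h; phenobarbital 1 mM serves as induction positive control. Gene expression is measured by qRT-PCR against three endogenous control genes.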

[18] = read-out: Phosphatase and tensin (PTEN), PTEN (gene 5728); experiment: LTEA_HepaRG_PTEN: Life Technologies and Expression Analysis (LTEA) Assay for Phosphatase and tensin (PTEN) using HepaRG (AID 2283523)
How it was run: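 Expression of PTEN is quantified in the human liver line HepaRG following two days of dosing (top concentration 100 uM, half-log dilutions, 0.5% DMSO). Values derive from bidirectional curve fitting relative to DMSO controls.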

Measured: outcome

Sequence of Nuclear factor NF-kappa-B p105 subunit (Homo sapiens) (P19838 whole entry, looked up): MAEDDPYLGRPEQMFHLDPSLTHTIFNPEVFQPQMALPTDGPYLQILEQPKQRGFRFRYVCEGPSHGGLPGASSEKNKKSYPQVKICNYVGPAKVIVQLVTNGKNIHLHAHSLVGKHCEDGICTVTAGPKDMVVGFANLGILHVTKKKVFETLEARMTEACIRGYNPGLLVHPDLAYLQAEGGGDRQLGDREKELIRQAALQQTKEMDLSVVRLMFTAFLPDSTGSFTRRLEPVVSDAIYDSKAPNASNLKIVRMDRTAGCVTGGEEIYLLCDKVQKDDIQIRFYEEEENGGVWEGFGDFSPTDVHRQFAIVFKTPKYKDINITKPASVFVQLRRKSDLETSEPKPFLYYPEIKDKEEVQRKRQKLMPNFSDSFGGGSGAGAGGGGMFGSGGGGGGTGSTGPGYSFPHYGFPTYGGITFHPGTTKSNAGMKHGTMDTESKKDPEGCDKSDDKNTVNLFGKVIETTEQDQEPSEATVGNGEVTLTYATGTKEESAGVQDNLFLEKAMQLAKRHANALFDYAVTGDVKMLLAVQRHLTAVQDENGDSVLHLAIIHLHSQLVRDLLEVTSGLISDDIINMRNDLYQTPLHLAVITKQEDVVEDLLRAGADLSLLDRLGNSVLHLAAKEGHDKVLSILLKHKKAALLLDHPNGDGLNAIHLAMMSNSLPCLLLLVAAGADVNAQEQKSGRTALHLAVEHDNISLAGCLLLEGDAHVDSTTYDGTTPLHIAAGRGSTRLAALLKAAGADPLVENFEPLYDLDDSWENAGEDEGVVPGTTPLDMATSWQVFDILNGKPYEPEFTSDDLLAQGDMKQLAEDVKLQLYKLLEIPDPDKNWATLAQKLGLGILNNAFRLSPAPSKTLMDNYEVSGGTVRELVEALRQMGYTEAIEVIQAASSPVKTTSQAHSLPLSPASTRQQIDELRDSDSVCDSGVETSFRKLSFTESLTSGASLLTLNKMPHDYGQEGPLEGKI
Sequence of Nuclear factor erythroid 2-related factor 2 (Homo sapiens) (Q16236 whole entry, looked up): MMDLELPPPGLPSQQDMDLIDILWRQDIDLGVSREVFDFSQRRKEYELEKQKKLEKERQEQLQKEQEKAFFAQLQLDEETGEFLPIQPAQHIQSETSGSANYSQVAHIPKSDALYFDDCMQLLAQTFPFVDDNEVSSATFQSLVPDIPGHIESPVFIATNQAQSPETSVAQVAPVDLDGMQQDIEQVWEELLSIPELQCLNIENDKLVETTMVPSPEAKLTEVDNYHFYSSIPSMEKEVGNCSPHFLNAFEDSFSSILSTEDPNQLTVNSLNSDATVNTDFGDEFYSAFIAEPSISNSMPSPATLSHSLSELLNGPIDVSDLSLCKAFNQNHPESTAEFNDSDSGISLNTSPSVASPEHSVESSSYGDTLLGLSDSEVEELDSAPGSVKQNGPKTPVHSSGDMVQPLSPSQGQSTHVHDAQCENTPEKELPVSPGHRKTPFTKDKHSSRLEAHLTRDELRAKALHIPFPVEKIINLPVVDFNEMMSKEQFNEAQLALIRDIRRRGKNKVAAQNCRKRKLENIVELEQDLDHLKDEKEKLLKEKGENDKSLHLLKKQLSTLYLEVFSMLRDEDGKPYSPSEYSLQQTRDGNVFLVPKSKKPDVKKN
Sequence of Signal transducer and activator of transcription 3 (Homo sapiens) (P40763 whole entry, looked up): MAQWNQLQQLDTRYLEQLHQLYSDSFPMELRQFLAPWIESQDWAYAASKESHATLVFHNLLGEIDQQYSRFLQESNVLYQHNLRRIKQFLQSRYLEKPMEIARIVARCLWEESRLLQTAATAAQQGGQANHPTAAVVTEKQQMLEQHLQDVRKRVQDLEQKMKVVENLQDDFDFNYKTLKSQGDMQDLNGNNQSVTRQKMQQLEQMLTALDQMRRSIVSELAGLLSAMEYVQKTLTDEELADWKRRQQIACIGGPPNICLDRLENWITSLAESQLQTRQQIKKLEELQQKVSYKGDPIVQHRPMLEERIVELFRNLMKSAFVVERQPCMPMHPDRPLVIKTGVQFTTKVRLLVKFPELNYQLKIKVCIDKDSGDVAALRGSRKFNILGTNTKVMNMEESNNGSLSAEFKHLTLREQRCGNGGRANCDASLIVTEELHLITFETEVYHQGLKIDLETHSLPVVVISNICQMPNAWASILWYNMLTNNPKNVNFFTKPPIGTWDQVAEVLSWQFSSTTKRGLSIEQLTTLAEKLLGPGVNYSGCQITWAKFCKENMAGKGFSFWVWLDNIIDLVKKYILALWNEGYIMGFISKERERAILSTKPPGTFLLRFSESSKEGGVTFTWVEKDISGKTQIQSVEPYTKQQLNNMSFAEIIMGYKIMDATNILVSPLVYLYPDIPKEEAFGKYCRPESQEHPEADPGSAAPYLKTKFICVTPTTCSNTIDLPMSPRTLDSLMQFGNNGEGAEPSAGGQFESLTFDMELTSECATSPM

NCC1(Cc2noc(=O)[nH]2)CCCCC1
inactive: [1] | MYC, MYC (gene 4609) | [2] | [3] | [4] | [5] | [6] | [7] | [8] | [9] | [10] | [11] | [12] | [13] | [14] | [15] | TIMP1, TIMP1 (gene 7076) | [16] | [17]

Cc1cccc(Nc2cc(Cl)nc(SCC(=O)O)n2)c1C
inactive: [1] | MYC, MYC (gene 4609) | [2] | [3] | [4] | [5] | [18] | [6] | [8] | [9] | [10] | [11] | [12] | [13] | [14] | [15] | TIMP1, TIMP1 (gene 7076) | [16] | [17]

CC1(C)NC(=O)NC1=O
inactive: [1] | MYC, MYC (gene 4609) | [2] | [3] | [4] | [5] | [6] | [7] | [8] | [9] | [10] | [11] | [12] | [13] | [14] | [15] | TIMP1, TIMP1 (gene 7076) | [16] | [17]
